# From PubChem BioAssay AID430 (Sanford-Burnham Center for Chemical Genomics, 2006)
# “And” between values parts separate entries of the source, which are not always exact repeats. Equal values may be shown once. Out of some 63,000 compounds screened, about 1,100 (1.7%) were called active. Rule as the data show it: active = cytotoxicity above about 50%; inactive = the rest. This excerpt belongs to a sample that is enriched for actives. Measured potencies and affinities stand elsewhere. Some structures have more than one record in an assay (separate samples or runs), and their calls can disagree.
# Assay: HPDE-C7 pancreatic duct cell viability loss – fluorescence, HTS (AID 430);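 also: cells exposed to compound for 48 hours before viability readout; 0% = vehicle and 100% = reference cytotoxic drug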
# Conditions: HPDE-C7 pancreatic duct cells viability, at 10 µM, stronger effect = higher value
row,SMILES,cytotoxicity
1,NCCc1c[nH]c2ccc(F)cc12,-7.7% (inactive)
2,Cc1nc2ccccc2c(=O)n1-c1cccc(O)c1,3.6% (inactive)
3,CCCCCCn1c(=O)c(C(=O)Nc2ccncc2)c(O)c2ccccc21,37.2% (inactive)
4,O=C1NC(=O)C2(Cc3c(nc4ccccn4c3=O)N3CCCCCC32)C(=O)N1Cc1ccccc1 (stereo not given),48.1% (inactive)
5,CCCCc1ccc2[nH]cc(CCN)c2c1,62.3% (active)
6,Fc1ccc2c(c1)nnn2C1CCN(Cc2nnnn2C2CCCCC2)CC1,-8% (inactive)
7,O=c1[nH]c(=O)n(C2CCCCCC2)c(O)c1C=NCCCN1CCOCC1,2.2% (inactive)
8,C=CCn1c(O)c(C(C)=NCc2cccnc2)c(=O)[nH]c1=O,8.9% (inactive)
9,COCCOC(=O)c1c(N)n(Cc2ccc(OC)cc2)c2nc3ccccc3nc12,-32.4% (inactive)
10,CC(CCc1ccccc1)NC(C)C(O)c1ccc(O)cc1 (stereo not given),8.9% (inactive)
11,CCCCn1c(O)c(C(CC)=NCc2ccc3c(c2)OCO3)c(=O)[nH]c1=O,10% (inactive)
12,CCCCOc1ccc(CN2CCN(CCO)CC2)cc1,23.7% (inactive)
13,COCCOC(=O)c1c(N)n(Cc2ccco2)c2nc3ccccc3nc12,17.4% (inactive)
14,O=C(c1cc(-c2cccnc2)nc2ccc(Cl)cc12)N1CCC2(CC1)OCCO2,4.7% (inactive)
15,O=c1cccc2n1CC1CC2CN(Cc2ccc3c(c2)OCO3)C1 (stereo not given),-17.1% (inactive)
16,COc1ccc(Cn2c(N)c(C(=O)NCc3ccco3)c3nc4ccccc4nc32)cc1OC,2.8% (inactive)
17,O=C(CN1C(=O)CN=C(c2ccccc2Cl)c2cc(Cl)ccc21)NCc1ccco1,2.5% (inactive)
18,COc1ccc(C2NCc3ccc4c(c3-n3cccc32)OCO4)cc1OC (stereo not given),-0.1% (inactive)
19,CCC(=NCc1ccc2c(c1)OCO2)c1c(O)n(C2CCCCC2)c(=O)[nH]c1=O,64.4% (active)
20,Cc1cccc(-c2nc3ccccc3c(=O)n2-n2cccc2)c1,19.1% (inactive)
21,NC(=O)C1(N2CCCCC2)CCN(Cc2ccccc2)CC1,-8.8% (inactive)
22,C[C@@]1(CO)[C@H](O)CC[C@@]2(C)[C@H]1CC[C@H]1C[C@@H]3C[C@@]12CC[C@]3(O)CO,82.5% (active)
23,CCCCCn1c(=O)c(C(=O)NCc2ccncc2)c(O)c2ccccc21,60.6% (active)
24,c1ccc2c3c([nH]c2c1)CNCC3,-4.7% (inactive)
25,CN(C)CP(=O)(Nc1ccccc1)N(C)C (stereo not given),-14.4% (inactive)
26,CCc1nc(N2CCNCC2)c(C#N)c2c1CSC(C)(C)C2,37.6% (inactive)
27,COc1ccc(C2NCc3ccc4c(c3-n3cccc32)OCO4)cc1O (stereo not given),63.9% (active)

row,SMILES,cytotoxicity
1,CCOC(=O)c1cc2c(cn1)[nH]c1ccccc12,30.4% (inactive)
2,CCCCCCn1c(N)c(C(=O)NCCN2CCOCC2)c2nc3ccccc3nc21,72.1% (active)
3,COc1ccc2c(c1)CC1(CN2C)C(=O)NC(=O)N(c2ccc(C)cc2)C1=O (stereo not given),5.9% (inactive)
4,CCC(=NCc1cccnc1)c1c(O)n(C2CCCCC2)c(=O)[nH]c1=O,-32.8% (inactive)
5,CC(=NCCCN1CCOCC1)c1c(O)[nH]c(=O)[nH]c1=O,3.3% (inactive)
6,O=C(Cn1ncc2ccccc21)N1CCC2(CC1)OCCO2,-19.4% (inactive)
7,O=C(O)C(O)(c1ccccc1)C1CCCC1 (stereo not given),13.6% (inactive)
8,COc1cc(OC)cc(-n2nc(C(=O)N3CCC4(CC3)OCCO4)c3ccccc3c2=O)c1,-1.5% (inactive)
9,CC(C)=CCC12CN3CCN(CC(C3)C1=O)C2,-7.6% (inactive)
10,COC(=O)c1cc2c(s1)=NC=NP=2(N1CCOCC1)N1CCOCC1,-14.1% (inactive)
11,NCCCP(=O)(O)CCc1ccccc1,-5.8% (inactive)
12,COc1ccc(C(=O)C(C)(C)NO)cc1,-9.5% (inactive)
13,Nc1c(C(=O)NCc2ccco2)c2nc3ccccc3nc2n1Cc1ccc(F)cc1,80.9% (active)
14,Cc1cccc(N2CCc3c2nc2ccccc2c3N)c1,24.2% (inactive) and 50.1% (active)
15,COc1ccc(CC2c3cc(OC)c(OC)cc3CCN2C)cc1OC (stereo not given),3.5% (inactive)
16,Cc1nnc2ccc(N3CCN(C)CC3)nn12,-0.1% (inactive)
17,Cc1nc2ccc(Cl)cn2c1P(=S)(N1CCOCC1)N1CCOCC1,-4.2% (inactive)
18,CNCC(O)c1ccc(O)cc1 (stereo not given),50.6% (active)
19,O=C(Cc1ccccc1)OCCN1CCCCC1,0.7% (inactive)
20,CCC(=Nc1ccccc1NC(C)=O)c1c(O)n(C)c(=O)n(C)c1=O,41.8% (inactive)
21,CCOc1ccc(C2SCC(=O)Nc3c2c(=O)[nH]n3C2CCCCCC2)cc1 (stereo not given),-18.2% (inactive)
22,CCCCCCn1c(O)c(C=Nc2c(C)n(C)n(-c3ccccc3)c2=O)c(=O)[nH]c1=O,5.3% (inactive)
23,CC1(C)C(C(=O)NCc2ccco2)C1(C)C,-21.5% (inactive)
24,CCc1nc2ccccc2c(=O)n1-c1cccc(OC)c1,18.7% (inactive)
25,CCCCn1c(=O)c(C(=O)Nc2ccccc2S(N)(=O)=O)c(O)c2ccccc21,-2.2% (inactive)
26,CCOc1ccccc1C1SCC(=O)Nc2c1c(=O)[nH]n2C(CC)CC (stereo not given),-4% (inactive)
27,CCCCc1nc(N2CCNCC2)c(C#N)c2c1CSC(C)(C)C2,52.3% (active)

row,SMILES,cytotoxicity
1,C=CCN1C(=O)CSc2ccc(C(=O)N3CCC4(CC3)OCCO4)cc21,-17.9% (inactive)
2,O=c1[nH]c(=O)n(CCC2=CCCCC2)c(O)c1C=NCCCn1ccnc1,-30.8% (inactive)
3,O=C1CN=C(c2ccccc2)c2oc3ccc(Br)cc3c2N1,-10.4% (inactive)
4,CCCCCn1c(=O)c(C(=O)NCc2ccccn2)c(O)c2ccccc21,2.6% (inactive)
5,COc1ccc(CCNC(=O)c2c(N)n(CCN3CCOCC3)c3nc4ccccc4nc23)cc1,62.9% (active)
6,C=CCN1C(=O)C2(C(C(=O)OCC)=C(N)Oc3ccccc32)c2c1c1ccccc1oc2=O (stereo not given),5.2% (inactive)
7,CCCCn1c(N)c(C(=O)NCCN2CCOCC2)c2nc3ccccc3nc21,1.4% (inactive)
8,COc1ccc(C2SCC(=O)Nc3c2c(=O)[nH]n3C2CCCCCC2)cc1 (stereo not given),90.9% (active)
9,CCCCN1C(=O)NC(=O)C2(Cc3c(nc4c(C)cccn4c3=O)N3CCc4ccccc4C32)C1=O (stereo not given),13.9% (inactive)
10,Cn1c(O)c(/C=N/c2ccccn2)c(=O)n(C)c1=O,-18.2% (inactive)
11,COc1cccc(OC)c1C1=NCC(=O)Nc2c1oc1ccc(Br)cc21,72.5% (active)
12,COc1ccc(Cn2c(N)c(C(=O)NCc3ccco3)c3nc4ccccc4nc32)cc1,69.5% (active)
13,COc1ccc(C2SCC(=O)Nc3c2c(=O)[nH]n3C2CCCCC2)cc1 (stereo not given),-0.7% (inactive)
14,COc1ccc2[nH]cc(CCN(C)C)c2c1,-6% (inactive)
15,C=Cn1ccnc1P(=S)(c1ccn(C)c1)c1nccn1C=C,7.8% (inactive)
16,CCOC(=O)c1c(N)n(CCN2CCCCC2)c2nc3ccccc3nc12,9.2% (inactive)
17,CC(=O)C1=C(C)OC(N)=C(C(=O)OC(C)C)C12C(=O)Nc1ccccc12 (stereo not given),-8.9% (inactive)
18,O=c1[nH]c(=O)n(Cc2ccccc2)c(O)c1C=NCCN1CCNCC1,-11.2% (inactive)
19,O=C(Nc1cccnc1)c1c(O)c2c(n(Cc3ccccc3)c1=O)CCCC2,1% (inactive)
20,CCCCNC(=O)c1c(N)n(CCCOC)c2nc3ccccc3nc12,24.4% (inactive)
21,O=C(Nc1ccncc1)c1c(O)c2ccccc2n(Cc2ccccc2)c1=O,-2.4% (inactive)
22,CCCCn1c(=O)c(C(=O)Nc2nc3ccccc3[nH]2)c(O)c2ccccc21,15.2% (inactive)
23,CCn1nc(-c2ccccc2)nc2c(=O)n(C)c(=O)nc1-2,119% (active)
24,CC(=NCc1cccnc1)c1c(O)n(Cc2ccccc2)c(=O)[nH]c1=O,-13.3% (inactive)
25,COc1cc(OC)c(OC)cc1CNC(C)C(O)c1ccccc1 (stereo not given),2.2% (inactive)
26,O=C(COc1ccccc1)N1CCN(C/C=C/c2ccccc2)CC1,1.6% (inactive)
27,CSc1ccc(CNC2CN3CCC2CC3)cc1 (stereo not given),-5.8% (inactive)

row,SMILES,cytotoxicity
1,CCCCc1nc2ccccc2c(=O)n1-c1ccc(O)cc1,-5.1% (inactive)
2,CCCCCn1c(N)c(C(=O)NCCN2CCOCC2)c2nc3ccccc3nc21,10.6% (inactive)
3,Cc1cc(NC(=O)COC(=O)c2c(C)nn(Cc3ccccc3Cl)c2Cl)no1,3.7% (inactive)
4,CCn1nc(-c2cccs2)nc2c(=O)n(C)c(=O)nc1-2,114% (active)
5,COc1ccc2nc(NC(=O)CCc3nc(C4=CCN(C)CC4)no3)sc2c1,-12.4% (inactive)
6,CCCCn1c(=O)c(C(=O)Nc2cnccn2)c(O)c2ccccc21,60.1% (active)
7,CCCCCCn1c(=O)c(C(=O)Nc2c(C)n(C)n(-c3ccccc3)c2=O)c(O)c2ccccc21,51.8% (active)
8,O=c1[nH]c(=O)n(CCc2ccc(F)cc2)c(O)c1C=NCCCn1ccnc1,-19.6% (inactive)
9,Cn1c2ccccc2c2c(C(=O)N3CCC4(CC3)OCCO4)cn(C3CCCCC3)c(=O)c21,-1.3% (inactive)
10,c1cc2n(c1)-c1c(ccc3c1OCO3)CNC2c1ccc2c(c1)OCO2 (stereo not given),29.3% (inactive)
11,N#Cc1ccc(N2CCNCC2)c(F)c1,8.7% (inactive)
12,c1ccc2c(c1)[nH]c1cnccc12,72.4% (active)
13,Nc1c(C(=O)NCCN2CCOCC2)c2nc3ccccc3nc2n1Cc1ccco1,5.7% (inactive)
14,Cc1cccc(OC(=O)N2CCOCC2)c1,-0.2% (inactive)
15,CNCC(O)c1cccc(OC(=O)c2ccccc2C)c1 (stereo not given),-3.3% (inactive)
16,O=c1c(C=NCCN2CCNCC2)c(O)n(C2CCCCC2)c(=O)n1C1CCCCC1,62.8% (active)
17,Cc1nc2c(c(C)nn2-c2ccccc2)c(C)c1CCC(=O)N1CCC2(CC1)OCCO2,-12.1% (inactive)
18,Cc1ccc(-c2nc(CS(=O)CC(=O)N3CCC4(CC3)OCCO4)c(C)o2)cc1 (stereo not given),1.6% (inactive)
19,CCCCCn1c(=O)c(C(=O)Nc2ccncc2)c(O)c2ccccc21,68.6% (active)
20,O=c1c2ccccc2nc(-c2cccs2)n1-c1cnccn1,2.1% (inactive)
21,O=C(C(Cc1ccccc1)NS(=O)(=O)c1cccc2nsnc12)N1CCC2(CC1)OCCO2 (stereo not given),-4.1% (inactive)
22,CC12CCCCC1N(O)CN2O (stereo not given),-2.3% (inactive)
23,OCCNc1c2c(nc3ccccc13)CCCC2,-2.4% (inactive)
24,O=C(c1ccc(CS(=O)(=O)c2ccccc2)o1)N1CCC2(CC1)OCCO2,-2.7% (inactive)
